Hits are enriched below; roughly 0.52% of the tested compounds scored in any of these assays.
PINK1 modulator = changes PINK1 expression. PINK1 immunofluorescence, high-content cytometry, 24 h. Potency, µM (series often up to 76.6 µM), without a hit: at the top dose activation (PINK1 increase), usual class: activators. hit rate 0.2% among 410,000; active = well fitted activation curve with a large enough effect; inconclusive = small, poorly fitted or top-dose-only effect; cell line not stated here; note: % of control where 0% means no effect; nearly all actives have a fitted effect of over 65% in size
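Fluorescence from anti-PINK1 antibody, together with nuclear and cell stains, was scanned on a laser-scanning cytometer. Before staining, stable-line cells were incubated 24 hours with compounds at 5 concentrations; primary antibody 12 h at 10 degrees C.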
Vif-A3G inh = Vif-A3G binding inhibition. Q9HC16. HeLa A3G-eYFP + Vif (tagged APOBEC3G with the HIV-1 protein that degrades it), YFP fluorescence, overnight. Potency, µM (top dose mostly 46.1 µM), without a hit: at the top dose activity, negative = active, usual class: inhibitors. hit rate 0.076% among 410,000. AID 602310; note: % is set by controls: 0 for no effect and ±100 for the full control effect; nearly all actives have a fitted effect of over 60% in size
Target sequence (Q9HC16 whole entry, looked up): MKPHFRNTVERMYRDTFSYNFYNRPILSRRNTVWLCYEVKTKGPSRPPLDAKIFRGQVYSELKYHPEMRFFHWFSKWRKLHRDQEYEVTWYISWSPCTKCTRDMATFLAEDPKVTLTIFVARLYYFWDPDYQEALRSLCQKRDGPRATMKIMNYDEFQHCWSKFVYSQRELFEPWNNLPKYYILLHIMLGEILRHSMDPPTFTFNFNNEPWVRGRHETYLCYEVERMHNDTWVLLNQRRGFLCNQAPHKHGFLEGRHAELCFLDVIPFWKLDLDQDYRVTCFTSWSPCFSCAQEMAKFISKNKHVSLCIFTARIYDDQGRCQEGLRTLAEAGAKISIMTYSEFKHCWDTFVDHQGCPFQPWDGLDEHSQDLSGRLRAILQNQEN
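HeLa cells stably expressing Vif and C-terminally eYFP-tagged A3G, seeded overnight at 37 deg C, then exposed to compound by pintool overnight at 37 deg C. Rise in yellow fluorescence (Ex 488/Em 500-530, Acumen) marks blocked Vif-driven A3G degradation.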
Epigenetic derep = epigenetic control regulation, reporter derepression | murine LDR cells, GFP reporter derepression, 30 h | Potency, µM (series often up to 53.9 µM), without a hit: at the highest dose GFP activation, actives largely listed as activators | AID 1865 | hit rate 0.2% among 280,000; note: % of control where 0% means no effect; nearly all actives have a fitted effect of over 60% in size
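In this reporter-derepression format, murine cells bearing a silenced integrated CMV-GFP locus incubate with test compound (30 h, 37 C), then are washed and imaged; fluorescent objects of 20–120 um count as induced cells.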
Vif-APOBEC3F blk = Vif-A3F binding inhibition. HeLa A3F-eYFP + Vif (tagged APOBEC3F with the HIV-1 protein that degrades it), YFP fluorescence increase. Potency, µM (top dose mostly 46.1 µM), inactives show at the highest dose activity, negative = active. hit rate 0.2% among 390,000. AID 602313; note: % of control where 0% means no effect; nearly all actives have a fitted effect of over 65% in size
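HeLa cells stably expressing Vif plus C-terminally eYFP-tagged A3F were seeded, incubated overnight at 37 deg C, dosed with compound, incubated overnight again at 37 deg C. Yellow fluorescence (Ex 488/Em 500-530) reported blocked Vif-mediated A3F-eYFP degradation.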
* = called active by the depositor; ? = inconclusive; · = no result shown; [ ] = dose if it differs, or a comment. Unless noted, calls come from the whole dose curve; as a rule, active = well fitted curve in the direction sought with a large enough effect; inconclusive = small, poorly fitted or top-dose-only effect, or another doubt; inactive = no such curve, though single readings can be large; an effect the other way counts as inactive or inconclusive. Potency is the fitted concentration of half-maximal effect.

SMILES	PINK1 modulator	Vif-A3G inh	Epigenetic derep	Vif-APOBEC3F blk
N#Cc1cccc(NC(=O)CSc2ccc3c4c(cccc24)C(=O)c2ccccc2-3)c1	2.5%	2.82µM*	5.01µM*	11.2µM*
CC(=O)N1N=C(c2ccc(NS(C)(=O)=O)cc2)CC1c1ccc2nccnc2c1 (stereo not given)	2.2%	0.4%	-0.1%	-0.2%
Cc1cccc2c(Nc3ccc4c(c3)OCO4)nc(CN3CCC(N4CCCCC4)CC3)nc12	9.4%	·	·	·
O=C(NC(NC(=S)Nc1c(Cl)cccc1Cl)C(Cl)(Cl)Cl)c1cccc([N+](=O)[O-])c1 (stereo not given)	28.2µM*	?	-1.9%	?
COc1ccc(/C=C2\OC(=S)N(C)C2=O)cc1	-1.6%[38.3 µM]	-8.1%	2.4%	-1.9%
COc1ccc(F)cc1C(=O)C1CCCN(Cc2cccn2-c2ccccn2)C1 (stereo not given)	2.5%	2.4%	-0.7%	-20.5%
CCS(=O)(=O)N1N=C(c2cccc(NS(C)(=O)=O)c2)CC1c1ccc(C)cc1 (stereo not given)	?	?	22.4µM*	11.2µM*
N#Cc1cc2ccccc2nc1SCC(=O)Nc1ccccc1N1CCOCC1	6.8%	?	-0.9%	25.1µM*
CCN(CC)c1ccc(/C=c2/sc3nnc(-c4ccccc4C)n3c2=O)cc1	·	-3.4%	7.0%	1.26µM*
CC(=O)Nc1ccc2nc(NC(=O)c3ccc([N+](=O)[O-])o3)sc2c1	1.9%	12.6µM*	·	5.5%
CCOC(=O)c1cc2n(c1/N=C/N(C)C)-c1ccccc1C2=O	2.8%[38.3 µM]	?	0.0%	22.4µM*
CN(C)c1ccc(/C=C2\SC(=S)N(Nc3ncc(C(F)(F)F)cc3Cl)C2=O)cc1	17.8µM*	?	14.1µM*	10µM*
COc1cccc(C2(CC(=O)N3CCCCC3CO)CC(=O)N(C)C2=O)c1 (stereo not given)	0.3%	·	·	·
CCN(CC)c1ccc(/C=c2\sc3nnc(-c4ccccc4Cl)n3c2=O)cc1	4.2%	1.7%	3.6%	2.2%
CCN(CC)c1ccc2c(Cl)c(Br)c(=O)oc2c1	-1.5%	?	11.2µM*	?
COc1cc(CNc2cccc3[nH]c(C(F)(F)F)nc23)cc(OC)c1	31.6µM*	-16.9%	·	-10.2%
COc1ccc(NC(=O)c2cccc(S(=O)(=O)Nc3ccc(Br)cc3)c2)cn1	14.1µM*	-1.5%	0.0%	-2.9%
Cc1cc(-c2ccnc(-n3ncc(C(=O)NCC4COCCO4)c3C)n2)c(C)s1 (stereo not given)	7.4%	·	·	·
CCOC(=O)c1c(NC(=O)CSc2ncccn2)sc2c1CC(C)(C)NC2(C)C	0.5%	0.8%	·	2.0%
CCOC(=O)CC1C(=O)NCCN1c1nc2c(C)cccn2c(=O)c1/C=C1\SC(=S)N(CC(C)C)C1=O (stereo not given)	·	·	7.94µM*	·
COc1cc(CNc2nc(C)c(-c3ccn(C4Cc5ccccc5C4)n3)s2)cc2c1OCO2	5.6%	·	·	·
COc1ccccc1N1CCN(c2nc(CNC(=O)C3CC34CCCC4)nc3ccccc23)CC1 (stereo not given)	0.0%	·	·	·
CC(C)c1c(C(=O)NC(c2cccnc2)C(F)(F)F)cnn1-c1nccc(-c2cccs2)n1 (stereo not given)	-1.0%	·	·	·
CC(=O)c1cccc(NC(=S)N2c3ccccc3CC2C)c1 (stereo not given)	1.7%	8.91µM*	-1.2%	4.9%
COc1ccc(NC(=S)Nc2ccc(C)c(S(=O)(=O)N3CCCCC3)c2)cc1	·	·	-0.9%	·
SMILES	PINK1 modulator	Vif-A3G inh	Epigenetic derep	Vif-APOBEC3F blk
COc1ccc(CN2CCN(C(C)=O)CC2)cc1OC1CCN(C(=O)c2ccc3[nH]c(C)c(C)c3c2)CC1	-1.1%	·	·	·
Cc1cnc(-n2ncc(C(=O)NCC3CCCN(C)C3)c2C)nc1-c1cccs1 (stereo not given)	0.4%	·	·	·
Cc1ncc2c(c1CNC(=O)c1ccc3c(c1)OCO3)CCN(C(=O)/C=C/c1ccc(Cl)cc1)C2	0.0%	·	·	·
CCOCc1cc(CN2CCN(c3cccc(Cl)c3)CC2)c(O)c2ncccc12	1.6%	3.6%	3.55µM*	3.0%
CCn1c2ccccc2c2cc(NC(=O)c3coc(=O)c(Br)c3)ccc21	·	·	7.0%	·
COc1ccc(-c2nc3c4ccccc4ccn3c2Cc2ccsc2)cc1OC	-0.9%	8.91µM*	·	·
CCOC(=O)/C(C#N)=C/C=C1\C=Cc2ccccc2N1CC	4.4%	-1.3%	-1.5%	4.3%
CC1=C(n2nnc3ccccc32)C(c2ccccc2)C(C#N)=C(N)O1 (stereo not given)	-3.3%	-17.0%	3.2%	25.1µM*
NC(N)=N/N=C/c1cc([N+](=O)[O-])ccc1O	2.1%	-2.1%	-2.2%	-16.8%
OC1(c2ccc3c(c2)CN(Cc2ccccn2)CCO3)CCN(c2ccccc2F)CC1	0.5%	·	·	·
CCCN1C(=O)/C(=C\C=C2\N(CC)c3ccccc3C2(C)C)SC1=S	10.6%	?	-5.8%	3.55µM*
CC(C)CN1C(=O)/C(=C/c2c(N3CCc4ccccc4C3)nc3ccccn3c2=O)SC1=S	·	·	4.47µM*	·
CCOC(=O)N1CCc2c(sc3c2c(=O)n(-c2ccc(CC)cc2)c(=O)n3CC(=O)c2ccc(F)cc2)C1	3.1%	-2.9%	2.4%	0.9%
Cc1ccnc(NC(=O)Nc2ccc3c(c2)N(C)C(=O)CS3)c1	?	?	0.1%	25.1µM*
O=C(NCc1cccc(C(F)(F)F)c1)c1cccc2c1C(=O)c1ccc(N3CCC(Cc4ccccc4)CC3)cc1S2(=O)=O	1.5%	?	·	22.4µM*
O=c1c2ccccc2nc2n1CCc1c-2[nH]c2ccccc12	3.7%	-1.4%	3.4%	-9.5%
COC(=O)NC(NC(=S)Nc1ccc([N+](=O)[O-])cc1)C(Cl)(Cl)Cl (stereo not given)	20µM*	-4.3%	0.0%	-13.3%
Cc1c(C(=O)N(C)Cc2nccs2)sc2ncnc(NCC3CCCO3)c12 (stereo not given)	2.1%	·	·	·
COc1ccc(-c2cc(C)cc3c2OC(CNC(=O)/C=C/c2ccncc2)C3)nn1 (stereo not given)	1.0%	·	·	·
CCN(CC(=O)NCc1ccc(F)cc1)C(=O)/C=C/c1ccc(OC)cc1	9.4%	-8.3%	·	1.6%
COc1ccc(-c2ccnc(-n3ncc(C(=O)NCc4cccnc4)c3C3CC3)n2)cc1F	1.1%	·	·	·
Cc1cc(C)c2c3c(c(-c4ccccc4)n2n1)c(=O)n(C)c(=O)n3C	1.6%	1.9%	·	12.8%
Cc1cc(C(=O)NCc2nc(-c3cccc(NC(=O)c4cc(C)oc4C)c3)oc2C)nc(C)n1	1.1%	·	·	·
Cc1cc(C)cc(OC(C)C(=O)Nc2nonc2-c2ccc(Br)cc2)c1 (stereo not given)	15.8µM*	·	-0.7%	·
Cc1nn(-c2ccccc2)c2c1C(c1ccncc1)C(C#N)=C(N)O2 (stereo not given)	1.1%	-0.3%	1.3%	-14.1%
COc1ccc(-c2cc(C(F)(F)F)c3c(N)c(C(=O)NCCSC)sc3n2)cc1	29.8%	?	·	?
COc1cccc(/C(O)=C/c2nc3ccc(C(=O)NCCc4cccc(C)c4)cc3[nH]c2=O)c1	?	5.62µM*	14.1µM*	?
